Assay outcomes deposited in PubChem BioAssay by PCMD.
FXIIa inh – inhibitors of human coagulation factor XIIa; P00748; actives 0.2% (n = 33,000); purified human FXIIa, AMC substrate fluorescence, 2 h; AID 701; inhibition, % at 10 µM; in the data active = inhibition above about 30%;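 also: 0% = enzyme with vehicle only and 100% = no enzyme blank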
FXIa inh – inhibitors of human coagulation factor XIa; actives 0.3% (n = 33,000); purified human FXIa, fluorogenic AMC substrate cleavage; inhibition, % at 10 µM; P03951; AID 687;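 active = inhibition above 40% in the primary screen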;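 also: 0% = enzyme without compound and 100% = blank wells lacking enzyme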
* marks the source's active call; other numbers are inactive results. Compounds with a hit are over-represented: about 0.33% of the library has one in this group of screens.

Results for C=CCn1c(-c2ccc(OC)cc2)nc2nc3ccccc3nc21 ?
FXIIa inh: -9.7; FXIa inh: -12.8

What do the screens show for `CN(c1cccc(Cl)c1)S(=O)(=O)c1cccc(C(=O)NC2=NCCS2)c1`?
FXIIa inh: 6.9; FXIa inh: -2.2

What do the screens show for `COc1ccc(CCNC(=O)COC(=O)c2cnc(C)cn2)cc1`?
FXIIa inh: 4.7; FXIa inh: -0.9

Results for Cc1cccc(NC(=O)c2snc3c(=O)[nH]cnc23)c1 ?
FXIIa inh: -14.4; FXIa inh: 103.1*

How did O=C(Nc1ccc(-n2cnnn2)cc1)C1CCCCC1 do in these assays?
FXIIa inh: 4.4; FXIa inh: 5.2

Results for Cc1ccc(SCc2[nH]nc3c2C2(C(=O)N(C)c4ccccc42)C(C#N)=C(N)O3)cc1 (stereo unspecified) ?
FXIIa inh: 4.8; FXIa inh: -1.4

What do the screens show for `COc1cccc(NC(=O)C(NCC2CCCCC2)c2ccccc2)c1` (stereo unspecified)?
FXIIa inh: 2.8; FXIa inh: -0.8

Results for CC(C)COc1ccc(/C(=N/O)c2ccccc2)cc1 ?
FXIIa inh: 3.6; FXIa inh: -7.2

What do the screens show for `Cc1cnc(C(=O)OCC(=O)NCc2ccccc2)cn1`?
FXIIa inh: 3.5; FXIa inh: 41.2*

What do the screens show for `Cc1cccc(N2CCN(CC(=O)Nc3ccc(-n4cnnn4)cc3)CC2)c1C`?
FXIIa inh: 4.0; FXIa inh: 40.8*

What do the screens show for `CC(=O)Nc1sc2c(c1C(c1cccs1)N1CCOCC1)CCCC2` (stereo unspecified)?
FXIIa inh: 4.8; FXIa inh: -4.9

How did Cc1ccc(S(=O)(=O)/C(C#N)=C/c2c(N3CC(C)OC(C)C3)nc3ccccn3c2=O)cc1 (stereo unspecified) do in these assays?
FXIIa inh: 5.1; FXIa inh: 10.1

Results for CCN(CC)CCNC(=O)C(C)c1nn(C)c(=O)c2ccccc12 (stereo unspecified) ?
FXIIa inh: 1.0; FXIa inh: 41.6*

Results for COC(=O)c1ccc(COc2ccc3c4c(c(=O)oc3c2)CCC4)o1 ?
FXIIa inh: 6.1; FXIa inh: -1.6

How did Cc1cc(=O)n(CNC(=O)c2ccccc2)c(=S)[nH]1 do in these assays?
FXIIa inh: -12.5; FXIa inh: 15.2

Results for O=C(Oc1ccc2c3c(c(=O)oc2c1)CCC3)c1ccco1 ?
FXIIa inh: 53.8*; FXIa inh: 14.4

What do the screens show for `COc1ccc(N(C)C(=O)c2cnc(N3CCN(c4ncccn4)CC3)c3ccccc23)cc1`?
FXIIa inh: -2.1; FXIa inh: 1.7

How did O=C(Nc1ccc(-c2nc3ccccc3o2)cc1)C1CCCO1 (stereo unspecified) do in these assays?
FXIIa inh: 1.4; FXIa inh: 3.2

How did CCc1cccc(NC(=O)c2snc3c(=O)[nH]cnc23)c1 do in these assays?
FXIIa inh: 5.3; FXIa inh: -0.2

How did CCCN(CCC)C(C(=O)Nc1cccc(OC)c1)c1ccccc1 (stereo unspecified) do in these assays?
FXIIa inh: -17.7; FXIa inh: 104.5*

Results for CC(O)CNC(=O)c1ccc(-c2nn(C)c(=O)c3ccccc23)cc1 (stereo unspecified) ?
FXIIa inh: 4.7; FXIa inh: -1.6

How did Cc1cc2c(C)nc3ccccc3c2o1 do in these assays?
FXIIa inh: 2.9; FXIa inh: 5.5

Results for O=C(NC(C(=O)c1ccccc1)n1c(=O)cc[nH]c1=S)c1ccccc1 (stereo unspecified) ?
FXIIa inh: 4.5; FXIa inh: 47.6*
